Assays:
[1] = biological target: MAP kinase-activated protein kinase 2 (Homo sapiens) (UniProt P49137); conditions: at 10 µM
[2] = biological target: MAP kinase-activated protein kinase 3 (Homo sapiens) (UniProt Q16644); conditions: at 10 µM
[3] = biological target: Serine/threonine-protein kinase MARK1 (Homo sapiens) (UniProt Q9P0L2); conditions: at 1 µM
[4] = biological target: Serine/threonine-protein kinase MARK1 (Homo sapiens) (UniProt Q9P0L2); conditions: at 10 µM
[5] = biological target: Dual specificity mitogen-activated protein kinase kinase 1 (Homo sapiens) (UniProt Q02750); conditions: at 1 µM
[6] = biological target: Dual specificity mitogen-activated protein kinase kinase 1 (Homo sapiens) (UniProt Q02750); conditions: at 10 µM
[7] = biological target: Maternal embryonic leucine zipper kinase (Homo sapiens) (UniProt Q14680); conditions: at 1 µM
[8] = biological target: Maternal embryonic leucine zipper kinase (Homo sapiens) (UniProt Q14680); conditions: at 10 µM
[9] = biological target: Misshapen-like kinase 1 (Homo sapiens) (UniProt Q8N4C8); conditions: at 1 µM
[10] = biological target: Misshapen-like kinase 1 (Homo sapiens) (UniProt Q8N4C8); conditions: at 10 µM
[11] = biological target: T1, Dual specificity mitogen-activated protein kinase kinase 6 (Homo sapiens) (UniProt P52564); conditions: at 1 µM
T1 sequence (whole entry): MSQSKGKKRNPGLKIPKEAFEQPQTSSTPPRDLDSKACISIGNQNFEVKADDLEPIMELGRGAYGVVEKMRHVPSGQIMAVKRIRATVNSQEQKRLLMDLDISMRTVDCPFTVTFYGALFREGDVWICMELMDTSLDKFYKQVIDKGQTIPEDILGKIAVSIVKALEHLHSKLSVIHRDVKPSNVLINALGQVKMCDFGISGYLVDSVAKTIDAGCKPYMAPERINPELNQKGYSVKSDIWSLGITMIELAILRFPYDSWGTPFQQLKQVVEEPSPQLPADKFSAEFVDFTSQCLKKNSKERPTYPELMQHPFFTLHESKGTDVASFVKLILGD

[12] = biological target: T1, Dual specificity mitogen-activated protein kinase kinase 6 (Homo sapiens); conditions: at 10 µM
[13] = biological target: T2, Dual specificity mitogen-activated protein kinase kinase 7 (Homo sapiens) (UniProt O14733); conditions: at 1 µM
T2 sequence (whole entry): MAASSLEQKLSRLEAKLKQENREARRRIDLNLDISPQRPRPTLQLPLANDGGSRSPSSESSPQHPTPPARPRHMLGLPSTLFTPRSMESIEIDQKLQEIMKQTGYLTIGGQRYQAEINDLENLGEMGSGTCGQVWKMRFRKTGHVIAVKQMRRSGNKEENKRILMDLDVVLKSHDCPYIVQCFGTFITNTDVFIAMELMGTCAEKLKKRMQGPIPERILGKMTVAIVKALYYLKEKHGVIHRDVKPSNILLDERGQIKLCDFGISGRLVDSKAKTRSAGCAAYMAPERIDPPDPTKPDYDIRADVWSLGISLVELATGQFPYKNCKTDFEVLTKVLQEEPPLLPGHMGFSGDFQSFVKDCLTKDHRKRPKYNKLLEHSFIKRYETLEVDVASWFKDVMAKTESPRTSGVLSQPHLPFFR

[14] = biological target: T2, Dual specificity mitogen-activated protein kinase kinase 7 (Homo sapiens); conditions: at 10 µM
[15] = biological target: Myosin light chain kinase, smooth muscle (Homo sapiens) (UniProt Q15746); conditions: at 1 µM
[16] = biological target: Myosin light chain kinase, smooth muscle (Homo sapiens) (UniProt Q15746); conditions: at 10 µM
[17] = biological target: Mitogen-activated protein kinase kinase kinase 9 (Homo sapiens) (UniProt P80192); conditions: at 1 µM
[18] = biological target: Mitogen-activated protein kinase kinase kinase 9 (Homo sapiens) (UniProt P80192); conditions: at 10 µM
[19] = biological target: Serine/threonine-protein kinase MRCK alpha (Homo sapiens) (UniProt Q5VT25); conditions: at 1 µM
[20] = biological target: Serine/threonine-protein kinase MRCK alpha (Homo sapiens) (UniProt Q5VT25); conditions: at 10 µM

Sequence of MAP kinase-activated protein kinase 2 (Homo sapiens) (P49137 whole entry, looked up): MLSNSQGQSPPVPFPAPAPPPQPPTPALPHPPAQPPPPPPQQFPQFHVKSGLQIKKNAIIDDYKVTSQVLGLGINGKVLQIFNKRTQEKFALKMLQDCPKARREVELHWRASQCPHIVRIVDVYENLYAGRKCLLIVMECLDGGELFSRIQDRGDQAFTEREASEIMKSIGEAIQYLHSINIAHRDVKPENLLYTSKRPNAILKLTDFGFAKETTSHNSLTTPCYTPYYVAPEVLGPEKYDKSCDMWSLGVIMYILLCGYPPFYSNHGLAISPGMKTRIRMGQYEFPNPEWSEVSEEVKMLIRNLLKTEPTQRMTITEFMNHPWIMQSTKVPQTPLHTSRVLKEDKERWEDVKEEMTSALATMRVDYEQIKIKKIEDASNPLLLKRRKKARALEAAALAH
Sequence of Serine/threonine-protein kinase MRCK alpha (Homo sapiens) (Q5VT25 whole entry): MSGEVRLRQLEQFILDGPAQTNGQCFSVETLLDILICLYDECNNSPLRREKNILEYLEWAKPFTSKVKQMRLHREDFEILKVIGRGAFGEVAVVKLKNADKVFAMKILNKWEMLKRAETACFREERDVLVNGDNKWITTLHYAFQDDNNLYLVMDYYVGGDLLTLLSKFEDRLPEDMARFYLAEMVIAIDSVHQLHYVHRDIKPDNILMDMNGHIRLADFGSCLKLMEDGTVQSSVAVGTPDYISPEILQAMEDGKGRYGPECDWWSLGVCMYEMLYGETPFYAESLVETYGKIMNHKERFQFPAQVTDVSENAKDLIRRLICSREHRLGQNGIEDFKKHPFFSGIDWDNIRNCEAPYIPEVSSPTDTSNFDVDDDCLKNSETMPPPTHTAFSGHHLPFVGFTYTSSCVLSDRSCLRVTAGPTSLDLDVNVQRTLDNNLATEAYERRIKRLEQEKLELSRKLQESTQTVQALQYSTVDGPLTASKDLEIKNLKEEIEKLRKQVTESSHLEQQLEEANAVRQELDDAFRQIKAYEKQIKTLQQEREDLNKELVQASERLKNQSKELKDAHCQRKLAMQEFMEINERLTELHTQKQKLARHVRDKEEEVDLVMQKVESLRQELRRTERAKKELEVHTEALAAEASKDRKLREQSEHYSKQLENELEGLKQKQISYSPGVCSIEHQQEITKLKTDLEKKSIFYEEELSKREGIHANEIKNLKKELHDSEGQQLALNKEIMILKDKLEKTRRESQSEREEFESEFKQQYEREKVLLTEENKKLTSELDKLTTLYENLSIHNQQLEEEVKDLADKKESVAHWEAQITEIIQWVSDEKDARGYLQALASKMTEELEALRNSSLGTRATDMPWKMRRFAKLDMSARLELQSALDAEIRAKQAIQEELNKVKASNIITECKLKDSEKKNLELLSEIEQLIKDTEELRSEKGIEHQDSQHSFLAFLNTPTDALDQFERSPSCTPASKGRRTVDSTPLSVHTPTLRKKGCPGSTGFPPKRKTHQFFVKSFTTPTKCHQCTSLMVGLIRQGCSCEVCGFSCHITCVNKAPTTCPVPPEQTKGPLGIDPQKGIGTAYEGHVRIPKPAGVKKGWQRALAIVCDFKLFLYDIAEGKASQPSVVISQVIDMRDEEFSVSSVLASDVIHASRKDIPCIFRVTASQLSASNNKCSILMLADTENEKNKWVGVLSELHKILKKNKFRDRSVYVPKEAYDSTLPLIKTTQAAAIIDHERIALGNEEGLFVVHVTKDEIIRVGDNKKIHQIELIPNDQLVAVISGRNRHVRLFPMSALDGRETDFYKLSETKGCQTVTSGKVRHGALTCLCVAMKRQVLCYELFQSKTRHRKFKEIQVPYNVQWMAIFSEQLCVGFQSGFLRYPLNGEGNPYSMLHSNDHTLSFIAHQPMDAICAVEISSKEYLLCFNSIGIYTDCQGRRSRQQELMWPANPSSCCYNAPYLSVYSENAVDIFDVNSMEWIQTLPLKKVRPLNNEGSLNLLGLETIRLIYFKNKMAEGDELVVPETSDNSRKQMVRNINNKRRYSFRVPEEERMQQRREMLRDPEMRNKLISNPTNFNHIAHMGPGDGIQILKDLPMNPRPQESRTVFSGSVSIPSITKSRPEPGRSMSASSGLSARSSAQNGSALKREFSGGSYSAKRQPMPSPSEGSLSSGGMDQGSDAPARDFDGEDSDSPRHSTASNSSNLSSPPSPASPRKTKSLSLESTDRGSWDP
Sequence of Maternal embryonic leucine zipper kinase (Homo sapiens) (Q14680 whole entry, looked up): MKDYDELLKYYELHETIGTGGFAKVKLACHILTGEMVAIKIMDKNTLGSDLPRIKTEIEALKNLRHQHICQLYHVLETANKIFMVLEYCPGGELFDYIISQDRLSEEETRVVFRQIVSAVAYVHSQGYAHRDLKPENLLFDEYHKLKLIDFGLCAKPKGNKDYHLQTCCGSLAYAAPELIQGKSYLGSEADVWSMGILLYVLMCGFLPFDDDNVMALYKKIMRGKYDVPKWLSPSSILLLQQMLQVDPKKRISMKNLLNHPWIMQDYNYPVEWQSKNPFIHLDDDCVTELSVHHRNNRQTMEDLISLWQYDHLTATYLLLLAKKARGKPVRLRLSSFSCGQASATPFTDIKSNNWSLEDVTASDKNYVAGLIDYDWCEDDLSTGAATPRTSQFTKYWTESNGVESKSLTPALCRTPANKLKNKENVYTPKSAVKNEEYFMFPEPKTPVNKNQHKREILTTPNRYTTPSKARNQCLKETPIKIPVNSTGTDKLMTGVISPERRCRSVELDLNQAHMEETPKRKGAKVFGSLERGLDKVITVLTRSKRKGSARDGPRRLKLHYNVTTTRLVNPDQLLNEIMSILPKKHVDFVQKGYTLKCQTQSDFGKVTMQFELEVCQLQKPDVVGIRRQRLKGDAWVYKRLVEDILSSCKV
Sequence of Myosin light chain kinase, smooth muscle (Homo sapiens) (Q15746 whole entry): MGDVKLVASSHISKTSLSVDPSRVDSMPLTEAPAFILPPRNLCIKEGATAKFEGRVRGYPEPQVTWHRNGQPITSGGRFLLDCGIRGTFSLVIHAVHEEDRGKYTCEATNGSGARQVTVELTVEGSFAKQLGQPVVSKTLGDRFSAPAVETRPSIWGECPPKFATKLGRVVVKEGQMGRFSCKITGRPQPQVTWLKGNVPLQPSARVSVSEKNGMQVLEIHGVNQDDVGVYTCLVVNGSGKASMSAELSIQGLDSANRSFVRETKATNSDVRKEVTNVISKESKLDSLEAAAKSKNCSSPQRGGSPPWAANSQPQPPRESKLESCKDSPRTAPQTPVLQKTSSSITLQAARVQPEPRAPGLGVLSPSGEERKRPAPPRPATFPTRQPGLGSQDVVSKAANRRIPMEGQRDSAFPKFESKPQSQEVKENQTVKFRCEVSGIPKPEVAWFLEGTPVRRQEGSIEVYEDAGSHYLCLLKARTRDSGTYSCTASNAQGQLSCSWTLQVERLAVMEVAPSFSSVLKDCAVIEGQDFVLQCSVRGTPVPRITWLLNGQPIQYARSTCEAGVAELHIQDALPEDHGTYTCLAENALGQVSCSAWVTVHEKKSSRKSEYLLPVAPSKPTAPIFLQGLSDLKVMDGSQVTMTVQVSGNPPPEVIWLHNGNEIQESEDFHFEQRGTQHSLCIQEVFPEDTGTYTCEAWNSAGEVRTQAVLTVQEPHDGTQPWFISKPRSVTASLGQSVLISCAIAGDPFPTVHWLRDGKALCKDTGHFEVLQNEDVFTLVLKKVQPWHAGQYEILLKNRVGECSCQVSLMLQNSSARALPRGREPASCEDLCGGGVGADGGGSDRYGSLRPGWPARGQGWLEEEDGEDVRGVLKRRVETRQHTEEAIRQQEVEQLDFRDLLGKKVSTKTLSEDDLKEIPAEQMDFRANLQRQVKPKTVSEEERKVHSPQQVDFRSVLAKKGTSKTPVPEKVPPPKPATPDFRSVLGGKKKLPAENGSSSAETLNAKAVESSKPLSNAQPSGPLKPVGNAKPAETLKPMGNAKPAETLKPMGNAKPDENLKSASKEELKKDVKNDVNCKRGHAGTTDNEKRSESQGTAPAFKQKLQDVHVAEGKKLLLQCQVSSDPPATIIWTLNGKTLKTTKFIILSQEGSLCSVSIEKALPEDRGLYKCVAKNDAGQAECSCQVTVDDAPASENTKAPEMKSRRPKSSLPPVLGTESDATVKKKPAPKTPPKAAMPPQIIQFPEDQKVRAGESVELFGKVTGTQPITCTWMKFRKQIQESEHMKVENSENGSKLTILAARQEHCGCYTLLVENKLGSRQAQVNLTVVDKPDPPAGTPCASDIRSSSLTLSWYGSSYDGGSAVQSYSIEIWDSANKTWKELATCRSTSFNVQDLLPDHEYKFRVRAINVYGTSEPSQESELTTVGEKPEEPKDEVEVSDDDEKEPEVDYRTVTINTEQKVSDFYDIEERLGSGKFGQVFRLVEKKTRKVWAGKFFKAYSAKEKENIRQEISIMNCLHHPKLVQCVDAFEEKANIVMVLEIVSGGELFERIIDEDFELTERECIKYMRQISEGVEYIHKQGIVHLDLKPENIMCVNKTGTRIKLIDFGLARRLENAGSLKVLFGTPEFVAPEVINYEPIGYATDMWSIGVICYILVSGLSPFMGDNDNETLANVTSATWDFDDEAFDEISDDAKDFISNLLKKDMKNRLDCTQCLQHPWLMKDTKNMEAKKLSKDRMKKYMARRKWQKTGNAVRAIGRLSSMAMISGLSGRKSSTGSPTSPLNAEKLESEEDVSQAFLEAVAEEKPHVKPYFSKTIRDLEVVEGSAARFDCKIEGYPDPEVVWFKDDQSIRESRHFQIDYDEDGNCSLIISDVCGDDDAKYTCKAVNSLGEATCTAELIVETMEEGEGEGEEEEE
Sequence of Dual specificity mitogen-activated protein kinase kinase 1 (Homo sapiens) (Q02750 whole entry): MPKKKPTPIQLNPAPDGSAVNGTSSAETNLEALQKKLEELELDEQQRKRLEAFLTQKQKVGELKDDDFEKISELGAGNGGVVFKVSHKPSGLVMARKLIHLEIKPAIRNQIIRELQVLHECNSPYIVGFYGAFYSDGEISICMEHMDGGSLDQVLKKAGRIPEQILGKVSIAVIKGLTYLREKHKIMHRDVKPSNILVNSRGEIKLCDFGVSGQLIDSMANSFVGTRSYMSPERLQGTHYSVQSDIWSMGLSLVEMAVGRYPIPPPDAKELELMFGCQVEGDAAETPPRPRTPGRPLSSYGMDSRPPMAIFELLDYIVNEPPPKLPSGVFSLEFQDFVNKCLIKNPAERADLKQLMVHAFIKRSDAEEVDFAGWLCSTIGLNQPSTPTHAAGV

Row | SMILES | residual activity [1] [%] | residual activity [2] [%] | residual activity [3] [%] | residual activity [4] [%] | residual activity [5] [%] | residual activity [6] [%] | residual activity [7] [%] | residual activity [8] [%] | residual activity [9] [%] | residual activity [10] [%] | residual activity [11] [%] | residual activity [12] [%] | residual activity [13] [%] | residual activity [14] [%] | residual activity [15] [%] | residual activity [16] [%] | residual activity [17] [%] | residual activity [18] [%] | residual activity [19] [%] | residual activity [20] [%]
1 | Cc1nc(-c2ccccc2)c(-c2ccncc2)o1 | 110 | 101 | 97 | 89 | 105 | 106 | 104 | 89 | 118 | 88 | 99 | 37 | 100 | 103 | 106 | 88 | 106 | 102 | 114 | 129
2 | Cn1cc(/C=C2\C(=O)Nc3ccc(S(N)(=O)=O)cc32)c2ccccc21 | 71 | 88 | 23 | 7 | 42 | 19 | 42 | 51 | 56 | 61 | 69 | 85 | 89 | 59 | 63 | 82 | 6 | 3 | 103 | 89
3 | Cc1cc(Nc2nc(-c3ccccc3)nc3ccccc23)n[nH]1 |  |  | 66 | 26 |  | 67 | 46 | 7 | 61 | 14 | 101 | 71 | 72 | 58 | 55 | 9 | 4 | 1 | 122 | 110
4 | COc1ccc(S(=O)(=O)N(CCO)c2ccccc2CN(C)C/C=C/c2ccc(Cl)cc2)cc1 | 73 | 84 | 83 | 77 | 97 | 79 | 90 | 63 | 98 | 97 | 99 | 74 | 101 | 73 | 97 | 41 | 99 | 92 | 119 | 113
5 | N#CCCc1ccc2c(c1)-c1[nH]c3ccc([N+](=O)[O-])cc3c1CC(=O)N2 | 39 | 49 | 30 | 9 |  |  | 69 | 52 | 38 | 17 |  |  |  |  |  |  | 7 | 2 | 35 | 19
6 | COc1cc2ncc(-c3ccccc3)nc2cc1OC | 80 |  | 90 | 80 |  |  | 69 | 60 | 92 | 62 | 92 | 92 | 90 | 90 | 78 | 86 | 94 | 60 |  | 93
7 | c1ccc(-c2n[nH]c3c2oc2ccccc23)cc1 |  |  | 69 | 44 |  |  | 43 | 7 | 73 | 34 | 76 | 89 | 87 | 67 | 66 | 64 | 69 | 39 | 92 | 116
8 | O=Nc1c(-c2c(O)[nH]c3ccccc23)[nH]c2ccccc12 | 76 | 88 | 37 | 5 | 64 | 55 |  | 7 | 54 | 10 | 63 | 40 | 52 | 7 | 46 | 13 | 6 | 1 | 142 | 135

From ChEMBL document CHEMBL2218924, “A broad activity screen in support of a chemogenomic map for kinase signalling research and drug discovery” (Biochem J, 2013)
